Data on 104 compounds can be found in PubChem BioAssay AID602385 (Sanford-Burnham Center for Chemical Genomics, 2012).

The campaign covered roughly 2,300 compounds. About 180 (7.8%) were called active. A selection follows. A number with no mark means an inactive call.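 How the source made its calls: active means average inhibition of at least 30% in the single-concentration confirmation test; inactive means the rest.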

The target in the experiment is DNA (cytosine-5)-methyltransferase 1 (Homo sapiens) (UniProt P26358). Put plainly: inhibition of human DNMT1, hit confirmation – biochemical, molecular beacon, fluorescence, single concentration (AID 602385). The note with it: DNMT1 molecular beacon HinP1I cleavage, at 10 µM, active compounds read high.
Sequence of DNA (cytosine-5)-methyltransferase 1 (Homo sapiens) (P26358 504-1616 limits assumed): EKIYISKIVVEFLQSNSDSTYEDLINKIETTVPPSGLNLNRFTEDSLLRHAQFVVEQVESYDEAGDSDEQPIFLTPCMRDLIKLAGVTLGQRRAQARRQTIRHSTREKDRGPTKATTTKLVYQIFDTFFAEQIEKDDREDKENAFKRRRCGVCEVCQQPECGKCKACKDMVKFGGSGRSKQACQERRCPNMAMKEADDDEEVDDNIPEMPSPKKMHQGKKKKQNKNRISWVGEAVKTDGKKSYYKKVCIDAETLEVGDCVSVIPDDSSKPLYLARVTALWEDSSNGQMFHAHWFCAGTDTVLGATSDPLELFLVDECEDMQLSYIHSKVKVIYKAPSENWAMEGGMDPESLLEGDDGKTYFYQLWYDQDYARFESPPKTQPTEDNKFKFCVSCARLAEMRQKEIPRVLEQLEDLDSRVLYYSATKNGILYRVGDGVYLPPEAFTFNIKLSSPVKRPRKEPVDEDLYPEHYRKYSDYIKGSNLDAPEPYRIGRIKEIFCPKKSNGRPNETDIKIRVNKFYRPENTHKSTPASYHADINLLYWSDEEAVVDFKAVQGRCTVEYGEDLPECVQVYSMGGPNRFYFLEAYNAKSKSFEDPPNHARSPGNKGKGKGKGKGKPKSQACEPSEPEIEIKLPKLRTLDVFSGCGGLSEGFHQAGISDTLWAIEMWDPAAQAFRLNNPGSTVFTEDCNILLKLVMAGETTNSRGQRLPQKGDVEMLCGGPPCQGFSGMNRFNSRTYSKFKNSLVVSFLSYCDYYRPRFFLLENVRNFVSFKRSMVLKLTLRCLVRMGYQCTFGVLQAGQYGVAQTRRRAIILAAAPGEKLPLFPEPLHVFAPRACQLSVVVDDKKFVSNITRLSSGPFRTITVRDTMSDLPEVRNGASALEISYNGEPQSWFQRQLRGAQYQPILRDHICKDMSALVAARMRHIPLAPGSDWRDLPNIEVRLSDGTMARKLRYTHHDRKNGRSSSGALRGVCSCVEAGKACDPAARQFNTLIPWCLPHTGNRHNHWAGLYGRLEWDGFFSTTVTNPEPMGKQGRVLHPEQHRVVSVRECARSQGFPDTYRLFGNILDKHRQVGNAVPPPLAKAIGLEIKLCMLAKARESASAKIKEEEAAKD
What is called inhibition is the drop in the measured response relative to a control, in per cent. For the compound `O=C(COC(=O)CCC(=O)c1cccs1)NCc1ccco1`, the inhibition was 3.72%.
Take `Cc1ccccc1NC(=O)CN1C(=O)N/C(=C\c2cccn2-c2cccc(C(=O)O)c2)C1=O`: the inhibition was 34.7% (active).
The result for `COc1ccc(C(=O)OCC(=O)Nc2cccc(C(C)=O)c2)cc1OC` reads 5.6%; that for `O=C(COc1ccc([N+](=O)[O-])cc1)Nc1ccc(N2CCCC2)cc1`, 6.61%; that for `Cc1ccc(N=C2NC(=O)/C(=C/C=C/c3ccco3)S2)cc1C`, 10.4%.
With `Nc1cc2c(cc1Br)-c1ccc(F)cc1C2=O` the figure was -0.64%; with `Cc1ccc(-c2cc(C(=O)NCc3cn(C)nc3C)c3cc(Br)ccc3n2)cc1`, 8.12%; with `Oc1c(C(c2ccco2)N2CCC3(CC2)OCCO3)sc2ncnn12` (centres undefined), 1.28%.
Turning to `CCOC(=O)c1c(NC(=S)NC(=O)/C=C/c2cccs2)sc(C)c1C`, the inhibition is 0.76%.
With `Cc1nnc(N/N=C/c2cccs2)[nH]c1=O` the figure was 2.68%.
With `O/N=C1\CC2(Cc3nonc31)OCCO2` the figure was 2.08%; with `COc1ccc(/C=C2\SC(=N)N(c3ccc(F)cc3)C2=O)cc1`, -0.37%; with `CCOc1ccc(CN2CCC(n3nccc3NC(=O)C3CC3)CC2)cc1CO`, 4.07%.
Take `O=C(COC(=O)/C=C/c1cn(-c2ccccc2)nc1-c1cccnc1)Nc1ccc(Cl)cc1Cl`: the inhibition is 1.69%.
With `Cc1ccc(CNC(=O)CSc2nnc3c(n2)[nH]c2ccc(F)cc23)cc1` the figure was 1.24%; with `CS(=O)(=O)c1ccc2c(c1)SC1=NC(=O)/C(=C/c3ccco3)C(=N)N12`, 16.9%.
With `COc1ccc2[nH]c(=O)c(-c3noc(-c4ccc(F)cc4)n3)cc2c1` the figure was 0.63%; with `O=c1[nH]c(/C=C/c2cccc(Br)c2)nc2ccccc12`, 3.81%; with `CSc1ccc(CNC(=O)c2ccc(NC(=O)C3=CSCCO3)cc2)cc1`, 5.27%.
With `c1coc(-c2nc3nc4ccccc4n3nc2-c2ccco2)c1` the figure was 0.83%.
With `CCCCCCc1cc2cc(-c3nnc(-c4ccccc4)o3)c(=O)oc2cc1O`, the inhibition is 1.72%.
`O=C(COC(=O)c1ccc(F)cc1F)Nc1ncccn1`: the inhibition was 2.67%.
Turning to `COc1ccc(-n2c(SCC(=O)Nc3sc4c(c3C#N)CCCC4)nnc2-c2ccc(O)cc2)cc1`, the inhibition is 18.9%.
As for `CN(CCOc1ccccc1)C(=O)c1cc(-c2ccco2)nc2ccccc12`, the inhibition is 3.76%.
The result for `O=C(NNc1ccccn1)c1ccc(Cl)nc1` reads 0.99%; that for `COc1ccc2sc(-c3ccc(S(C)(=O)=O)cc3)c(-c3ccc(C(N)=O)cc3)c2c1`, 2.28%; that for `C/C(=N\Nc1ccc(S(N)(=O)=O)cc1[N+](=O)[O-])c1cccs1`, 1.78%.
The result for `COc1ccc(Cc2nnc(NC(=O)Cc3cccs3)s2)cc1` reads 87.7% (active); that for `CN(C)/C=C(/C(=O)c1ccc(Cl)cc1)S(=O)(=O)c1ccccc1`, 5.43%.
With `CC(C)(C)N(Cc1ccccc1)C(=O)c1ccncc1` the figure was 0.76%.
Turning to `O=C(Nc1cccc(-c2nc3ccccc3[nH]2)c1)c1ccc(C(=O)Nc2cccc(-c3nc4ccccc4[nH]3)c2)cc1`, the inhibition is 7.67%.
With `c1ccc2cc3[nH]c(CN4CCCCC4)nc3cc2c1` the figure was 3.8%; with `CCN(C(=O)CSc1nc(N)cc(=O)[nH]1)C1CCS(=O)(=O)C1` (centres undefined), 4.21%.
`CCOc1ccccc1/C=c1\sc2nc(-c3ccco3)nn2c1=O`: the inhibition was 5.32%.
`CC1(C(=O)NS(=O)(=O)c2ccccc2)CCN1C(=O)C/C=C/c1ccccc1` (centres undefined): the inhibition is 0.79%.
For the compound `COc1ccc(NC(=O)CCn2ccnc2)c(OC)c1`, the inhibition was 3.76%.
With `COc1ccc(CC(=O)Nc2ccc(-c3nnc(-c4ccc(C)cc4)o3)cc2)cc1` the figure was -0.08%; with `COc1cccc(C(=O)Nc2ccc(N3CCCC3)cc2)c1`, 20.5%; with `O=C(c1cccs1)N1CCC(c2nc3ccccc3s2)CC1`, 1.54%.
Turning to `COc1ccc(OC)c(NC(=O)c2cc(-c3cc(F)ccc3OCC3CCCO3)n[nH]2)c1` (centres undefined), the inhibition was 3.2%.
The result for `Cc1cc(O)c(C(=O)/C=C/c2c(F)c(F)c(F)c(F)c2F)c(=O)o1` reads 15.6%; that for `NC1=CC(=O)C(=O)c2cccnc21`, 58.8% (active).
With `CCOc1cc(NC(=O)c2ccco2)c(OCC)cc1NC(=O)COc1ccccc1` the figure was 0.94%; with `CCOC(=O)c1cccc(NC(=O)C2CCCN(S(=O)(=O)c3cnc[nH]3)C2)c1` (centres undefined), 1.94%; with `CCOc1cc(CN2CCCC(CO)(Cc3ccc(F)cc3F)C2)ccc1OC` (centres undefined), 1.12%.
For `Cc1ccc2cc(C)c(N3CCC(C)CC3)nc2c1`, the inhibition is 1.43%.
The result for `CC1CN(C(=O)c2ccccc2NS(=O)(=O)c2cccc([N+](=O)[O-])c2)CC(C)O1` (centres undefined) reads 1.75%.
With `Cc1ccccc1-n1cc(CNC(=O)CC2C(=O)NCCN2C/C=C/c2ccccc2)cn1` (centres undefined) the figure was 0.15%; with `O=C(COc1ccc(/C=N/NC(=O)c2ccc(O)cc2)cc1)Nc1ccc([N+](=O)[O-])cc1`, 39.5% (active).
The result for `COc1ccc(OCC(=O)NNC(=O)c2ccc(-c3ccccc3)cc2)cc1` reads 1.62%; that for `CC(=O)Nc1ccccc1Sc1ccc2c3c(cccc13)C(=O)N(c1ccc(C)cc1)C2=O`, 1.49%; that for `NC(CSC(c1ccccc1)(c1ccccc1)c1ccc(-c2ccccc2)cc1)C(=O)O` (centres undefined), 30.5% (active).
On to `Cc1cc2nc(-c3ccco3)c(Cc3cccc(F)c3)n2c(C)c1Br`, for which the inhibition was 7.28%.
With `C=CC[C@@H](CC(=O)N[C@H](CO)Cc1ccccc1)C(=O)N[C@@H](COC(=O)[C@@H](CC=C)Cc1ccc(F)cc1)Cc1c[nH]c2ccccc12` the figure was 5.95%; with `COc1ccc(Cl)cc1NC(=O)CCS(=O)(=O)c1ccc(Br)cc1`, 21.9%.
With `COc1ccc(NC(=O)CN(C)C(=O)c2cc(C3CC3)nn2-c2ccccc2)cc1` the figure was -1%; with `Cc1ccc(Cc2cncc(O)c2)cc1S(=O)(=O)O`, 2.5%; with `CC(C)(C)NC(=O)CSC(=Nc1ccccc1F)NC#N`, 5.5%.
The result for `Cc1ccc(/C=C/C(=O)Nc2ccc([N+](=O)[O-])c(NC(=O)/C=C/c3ccc(C)o3)c2)o1` reads 40.8% (active); that for `Cc1onc(-c2ccccc2)c1C(=O)Nc1ccccc1C#N`, 1.14%; that for `C=CC1=C(C(=O)O)N2C(=O)[C@@H](NC(=O)/C(=N\OCC(=O)O)c3csc(N)n3)[C@H]2SC1`, 4.47%.
Consider `CCNC(=O)C1CCCN(C(=O)c2cc(F)ccc2C)CC1` (centres undefined), for which the inhibition was 2.4%.
Regarding `O=C(Oc1ccc(-c2nc(-c3ccccn3)no2)cc1)c1ccccc1`, the inhibition was 29%.
Turning to `CCOC(=O)N1CC=C2C(C#N)=C(N)C(C#N)(C#N)[C@H](c3cccs3)[C@H]2C1`, the inhibition is 9.81%.
As to `COC(=O)CCCCC1=CCC2C(=O)C=C(O)C2C1` (centres undefined), the inhibition is 13.6%.
The result for `C=C(C)C(=O)Nc1cccc(C2=NOC3(C2)C[C@H](C(N)=O)N(C(=O)C(c2ccccc2)c2ccccc2)C3)c1` (some centres undefined) reads 20.2%; that for `CCCCNC(=O)CCn1c(=O)c2ccccc2n(Cc2cc(C)ccc2C)c1=O`, 2.63%; that for `O=C(CSc1nc2ccccc2c(=O)[nH]1)Nc1nc(-c2ccc(Br)cc2)cs1`, 41.9% (active).
For the compound `CCC/C=C(\CCC)C(NC(=O)Cc1ccccc1)c1ccc(C(=O)OC)cc1` (centres undefined), the inhibition was 1.76%.
With `O=C(CCS(=O)(=O)c1ccc(Br)cc1)NCCc1ccc(Cl)cc1` the figure was 3.33%.
Consider `C=CCn1c(=S)[nH]c2scc(-c3ccco3)c2c1=O`, for which the inhibition was 8.63%.
With `O=C(COC(=O)c1ccccc1O)NCc1ccco1` the figure was 3.59%; with `CCc1nn(-c2cc(Oc3cccc4ccccc34)nc(-c3ccccc3)n2)c(N)c1C#N`, -0.43%; with `CCc1ccc(NC(=O)CS(=O)CC(=O)NCCCc2ccccc2)cc1` (centres undefined), 2.37%.
With `CC(=O)Nc1ccc(SCC(=O)NC(=O)c2ccc(Cl)cc2)cc1` the figure was 2.15%.
The result for `CC(=O)c1ccc(NC(=O)c2ccc3c(Cl)c4c(nc3c2)CCCC4)cc1` reads 2.16%.
On to `O=C(Nc1cccc(F)c1)c1cc(-c2ccco2)nc2ccccc12`, for which the inhibition was 1.53%.
The result for `NNc1cccc(C=Cc2ccccc2)cc1=O` reads 1.25%.
With `COc1ccc(C(=O)/C=C/c2ccc(-c3ccccc3)cc2)cc1CSCC(=O)O` the figure was 28.4%; with `CCOC(=O)/C(C#N)=C/c1ccc(OCC(=O)Nc2ccccc2)c(OC)c1`, 4.96%; with `O=C1CCCC(O)=C1C=NCCc1ccccc1`, 0.99%.
The result for `C=Cc1ccc(C(=O)N2CCCC(CCC(=O)N3CCN(c4ccccn4)CC3)C2)cc1` (centres undefined) reads 1.51%; that for `Cc1ccc(C(=O)NNC(=O)c2cc3cc4ccccc4nc3s2)cc1`, 3.71%.
As to `c1ccc2cc3c(NCCN4CCOCC4)ccnc3cc2c1`, the inhibition was 23.4%.
The result for `CN(Cc1nc2ccc(F)cc2[nH]1)Cc1nc(CC2CC2)no1` reads 4.53%; that for `CCOC(=O)C(NC(=O)CC(C)C)(Nc1sc2c(c1C(N)=O)CCCC2)C(F)(F)F` (centres undefined), 38.7% (active).
With `O=C(Nc1nc(-c2ccco2)c(-c2ccco2)s1)c1ccco1` the figure was 6.2%; with `CCN1CCN(Cc2nc3c(c(=O)n(C)c(=O)n3C)n2CC(=O)c2ccccc2)CC1`, 0.76%; with `O=C(CCNC(=O)c1ccccc1)NN=Cc1ccc(Br)o1`, 2.65%.
For `CC1(C)Cc2nc3sc4c(SCC(=O)NC(c5ccccc5)c5ccccc5)ncnc4c3cc2CO1`, the inhibition was 2.65%.
The result for `O=C(Cn1nnc(-c2ccccc2)n1)N/N=C/c1ccc(-c2ccc(Cl)cc2)o1` reads 2.46%; that for `CC(Oc1ccccc1)C(=O)Nc1oc(-c2ccco2)c(-c2ccco2)c1C#N` (centres undefined), 1.51%; that for `O=C(CCN1C(=O)C2C3C=CC(C3)C2C1=O)Nc1ccccc1F` (centres undefined), 1.42%.
With `Cc1ccc2[nH]c(=O)c(-c3nc4c(C)cccn4c3NCc3ccco3)cc2c1` the figure was -1.18%.
The result for `COc1cc(-c2nnc(NC(=O)CS(=O)(=O)c3ccc(Cl)cc3)o2)cc(OC)c1OC` reads 7.33%; that for `COc1ccc2c(c1)c(=O)c(C(=O)c1ccc(Cl)cc1)cn2CC(=O)Nc1ccc(F)cc1`, 0.08%.
With `O=C(CN1CCCSc2ccccc21)N1CCN(S(=O)(=O)c2cccc(F)c2)CC1`, the inhibition is 2.39%.
The result for `COc1ccc(Br)cc1/C=N/Nc1ccc(S(=O)(=O)Nc2ccccc2C(=O)O)cc1[N+](=O)[O-]` reads 97.7% (active); that for `Cc1ccc(-c2nnc(-c3ccc(NC(=O)c4cccs4)cc3)o2)cc1`, 3.86%.
The result for `N#Cc1ccccc1CN1C(=O)S/C(=C/c2cccn2-c2cccc(C(=O)O)c2)C1=O` reads 12.5%; that for `COc1ccc(CC(=O)Nc2ccc(-c3nnc(-c4ccccc4)o3)cc2)cc1`, 3.13%; that for `CCN1C(=O)c2cccc3c(N)ccc1c23`, 2.42%.
With `C=CCn1c(=NC(=O)c2ccc(S(=O)(=O)N3CCCC3)cc2)sc2cc(NC(C)=O)ccc21` the figure was 1.72%.
As to `O=C(c1ccc(CS(=O)(=O)c2ccccc2)o1)N1CCN(c2ccccc2)CC1`, the inhibition is 0.25%.
